Screening data deposited in PubChem by ICCB-Longwood Screening Facility, Harvard Medical School.
Shown are actives, neighbours in structure and some others; about 1.4% of the full set was active somewhere.
AID504770 = growth inhibition of E. coli YBA685, primary screen, V. cholerae RctB inhibitors | AID 504770, 2011 | z-score (no concentration beside the values) | E. coli YBA685 rctB-dependent plasmid, OD600 growth, 3 h; active compounds read low | hit rate 0.27% among 130,000; in the data active means z-score below about -2, passing the limit was not always enough
PV pol inh = poliovirus RdRp elongation inhibitors, primary screen, biochemical, fluorescence polarization, total intensity; % elongation, % (compound at 16.7 µg/mL); hit rate 0.66% among 150,000; poliovirus polymerase elongation; active compounds read low; AID 588519, 2011; Genome polyprotein (Poliovirus type 1 (strain Mahoney)), P03300; in the data active means % elongation below about 90%
Mtb MenB inh = M. tuberculosis MenB inhibitors, primary screen, biochemical, absorbance. hit rate 0.43% among 100,000. 1,4-dihydroxy-2-naphthoyl-CoA synthase (Mycobacterium tuberculosis (strain ATCC 25618 / …. MenB enzyme assay, absorbance read-out. inhibition, % (test concentration not listed); in the data active means inhibition above about 21%, passing the limit was not always enough
Target sequence (P9WNP5 whole entry, looked up): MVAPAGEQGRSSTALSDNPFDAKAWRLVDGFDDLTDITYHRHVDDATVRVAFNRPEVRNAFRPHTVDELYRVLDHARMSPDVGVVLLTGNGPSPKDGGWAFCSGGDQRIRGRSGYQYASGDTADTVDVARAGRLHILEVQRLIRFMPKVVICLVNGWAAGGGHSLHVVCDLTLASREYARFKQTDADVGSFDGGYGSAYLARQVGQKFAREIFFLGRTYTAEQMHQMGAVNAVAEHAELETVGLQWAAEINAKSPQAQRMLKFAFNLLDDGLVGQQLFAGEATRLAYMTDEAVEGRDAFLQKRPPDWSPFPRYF
Mtb MbtI inh = MbtI salicylate synthase inhibitors, primary screen, biochemical, fluorescence intensity. P9WFX0. purified MbtI enzyme, fluorescence intensity read-out. inhibition, % (concentration not given with the values). hit rate 0.89% among 100,000; in the data active means inhibition mostly above about 56%, no sharp cut-off; inactive means mostly below about 77%
Numbers stand for hits; n = inactive; x = no result shown.

SMILES	AID504770	PV pol inh	Mtb MenB inh	Mtb MbtI inh
CCc1cc(=O)oc2c(C)c(OCC(=O)Nc3ccc4c(c3)OCO4)ccc12	n	80	n	n
CCSc1nsc(NC(=O)Nc2cccc(F)c2)n1	-2.8	n	n	n
O=C(COc1ccc(-n2cnnn2)cc1)Nc1ccccc1	n	n	n	n
CN1C(=O)NC(=O)/C(=C\C=C\c2ccco2)C1=O	n	n	n	n
CCOc1ccc(C(=S)N2CCCC2)cc1	n	n	n	n
CCN(C(=O)Nc1cccc(Cl)c1)c1ccccc1	n	n	n	n
COc1cccc(NC(=O)Cn2ccc3c(OC)cccc3c2=O)c1	n	n	n	n
CCOC(=O)c1c(C)n(C)c2ccc(OCC)cc12	n	n	n	x
Sc1ccc2c(c1)OCCCO2	n	n	n	94
O=C1CC(=O)c2ccc3c4c(ccc1c24)C(=O)CC3=O	n	n	n	92.8
COc1cccc(NC(=O)Cn2sc3ccccc3c2=O)c1	-2.5	n	n	n
COc1ccc(Cn2c(=O)[nH]c3cc(C(=O)N4CCN(c5cccc(OC)c5)CC4)ccc3c2=O)cc1	x	73.0	x	x
COc1ccc2nc(C(=O)O)sc2c1	n	86	n	x
Cc1nc(CSc2n[nH]c(C(C)(C)C)n2)cs1	n	n	n	n
Cn1cc(C(=O)CSc2nnc(-c3ccoc3)c(-c3ccoc3)n2)c2ccccc21	n	n	n	n
CN(C)C1(CNCc2nc3ccccc3c(=O)[nH]2)CCCCC1	n	n	n	n
O=C(CSc1nc2ccccc2c(=O)[nH]1)c1ccc(-c2ccccc2)cc1	n	n	n	n
CC1CCN(c2nc3c(S(=O)(=O)c4ccccc4)nnn3c3ccccc23)CC1	n	n	n	n
COc1ccc(OCC(=O)NCCO)cc1	n	n	34.6	n
NCCNCC1COC2(CCCCCCCCCCC2)O1 (configuration not stated)	-2.85	n	n	n
CCn1c(C(=O)OC)cc2c1ccn2-c1ccc(F)cc1	n	n	31.6	n
Cc1ccc(-c2csc(NC(=O)C(C)C)n2)c(C)c1	n	x	x	x
Cc1nnc(SCc2ccc(C(=O)c3ccc(F)cc3)cc2)[nH]c1=O	n	x	x	x
CC1CCCC(C)N1C(=O)COc1ccc(C(=O)N=Nc2c(O)[nH]c3ccccc23)cc1 (configuration not stated)	n	n	n	n
CCCn1c(C)cc(C(=O)CSc2nnc(-c3ccccc3)n2C)c1C	n	n	n	n
SMILES	AID504770	PV pol inh	Mtb MenB inh	Mtb MbtI inh
NC(=O)C1CCN(C2CC(=O)N(Cc3ccc4c(c3)OCO4)C2=O)CC1 (configuration not stated)	n	n	n	86.2
S=c1[nH]c2ccc(Cl)cc2[nH]1	n	n	n	82.0
N#Cc1cnc(SCCc2ccccc2)nc1N	n	n	33	n
Cc1ccc(NC(=O)Sc2ccc(Cl)cc2)cc1	n	n	n	57
Cc1ccc(S(=O)(=O)N2CCN(Cn3nc(C)sc3=S)CC2)c(C)c1	n	n	n	68.2
CCC(CC)c1nn2cc(-c3ccc(C)c(C)c3)nc2s1	n	n	n	n
O=C(NOC(=O)c1cccs1)c1ccccc1	-2.6	n	n	n
CCOC(=O)C1CCCN(c2c3c(nc4cc(-c5ccc(F)cc5)nn24)CCCC3)C1 (configuration not stated)	n	n	n	n
S=C(SCc1ncon1)N1CCOCC1	n	n	n	92.2
Fc1ccc(C2=Nn3c(Cc4ccccc4)nnc3SC2)cc1	n	n	x	n
Cc1nc2sc(C(=O)OCC(=O)NCc3ccco3)c(C)c2c(=O)[nH]1	n	n	n	n
Cc1nn(C(C)CN)c(C)c1C (configuration not stated)	n	n	34	n
Cc1ccc(C(=O)CCC(=O)O)s1	-3.3	n	n	n
CC(C)CN(CC(C)C)C(=O)c1noc2c1CC(C)CC2 (configuration not stated)	n	n	n	n
CCCC1C2c3ccccc3C(c3ccccc32)C1C(=O)Nc1ccccc1OC (configuration not stated)	n	n	n	x
CCOC(=O)C1Sc2nnc(C)n2NC1c1ccc2c(c1)OCO2 (configuration not stated)	n	n	n	n
CCOC(=O)c1cnc2ccccn2c1=O	n	n	n	n
O=C(O)C1CSC(c2cccnc2)=N1 (configuration not stated)	n	x	x	n
Cc1ccc(S(=O)(=O)N2CCOCC2)c(C)c1	n	n	n	n
CCC(C)N1C(=O)/C(=C\c2cnn(-c3ccccc3)c2)C(=O)NC1=S (configuration not stated)	n	n	n	80
CCCCCCSc1n[nH]c(=O)[nH]c1=O	n	86.0	n	n
